PNC inhibitor: High Content Assay for Compounds that inhibit the Assembly of the Perinucleolar Compartment. PC3M PTB-GFP, PNC prevalence imaging, 16 h; stronger effect = lower value. activity change (PNC), negative = inhibition, % at 10 µM. 3.1% of 140,000 active;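 active = readout at or below -70, meaning at least 70% loss of cells showing the perinucleolar compartment, a nuclear body marking cancer cells; inconclusive = readout between -30 and a set limit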;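 also: plate controls were DMSO wells for no effect and camptothecin positive control wells for full effect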
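Read-out is percentage of cells bearing a perinucleolar compartment, from automated 20x imaging of fixed, Hoechst-stained PC3M PTB-GFP cells. Cells were seeded 4 h, then exposed 16 h to compound (23 nl of library stock) in duplicate plates.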
ALDH1A1 block: qHTS Assay for Inhibitors of Aldehyde Dehydrogenase 1 (ALDH1A1); Potency, µM (top dose mostly 75.3 µM), inactives show top-dose activity, negative = inhibition, actives largely listed as inhibitors; AID 1030, 2008; Aldehyde dehydrogenase 1A1 (Homo sapiens), P00352; 7.3% of 220,000 active; Purified ALDH1A1, NADH fluorescence, propionaldehyde substrate;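 also: potency is read from the fitted curve at half-maximal effect; plate controls were no enzyme wells and a reference inhibitor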
JMJD2E inh: qHTS Assay for Inhibitors of Human Jumonji Domain Containing 2E (JMJD2E) | JMJD2E catalytic domain, FDH-coupled NADH fluorescence (FDH is formaldehyde dehydrogenase) | Lysine-specific demethylase 4E (Homo sapiens), B2RXH2 | 1.6% of 230,000 active | Potency, µM (series often up to 57.1 µM), for the others: top-dose activity change, negative = inhibition, hits mostly inhibitors;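 also: potency is read from the fitted curve at half-maximal effect; 0% = wells with enzyme and -100% = buffer wells without enzyme; nearly all actives have a fitted effect of over 50% in size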
Target sequence (B2RXH2 1-337 limits assumed): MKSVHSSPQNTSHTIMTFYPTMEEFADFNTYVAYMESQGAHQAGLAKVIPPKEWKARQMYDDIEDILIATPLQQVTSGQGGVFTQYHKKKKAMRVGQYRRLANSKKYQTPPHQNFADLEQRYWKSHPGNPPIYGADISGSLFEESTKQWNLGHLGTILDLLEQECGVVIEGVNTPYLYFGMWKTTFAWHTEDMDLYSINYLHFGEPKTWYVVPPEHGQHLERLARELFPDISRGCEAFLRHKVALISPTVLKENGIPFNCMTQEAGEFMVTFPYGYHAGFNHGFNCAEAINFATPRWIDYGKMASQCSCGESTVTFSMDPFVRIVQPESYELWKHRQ
HPGD inh: qHTS Assay for Inhibitors of HPGD (15-Hydroxyprostaglandin Dehydrogenase) | purified HPGD, NADH fluorescence kinetic, PGE2 substrate | Potency, µM, without a hit: top-dose activity change, negative = inhibition, actives largely listed as inhibitors | 4.3% of 150,000 active; also: potency is read from the fitted curve at half-maximal effect
Target sequence (P15428 whole entry, looked up): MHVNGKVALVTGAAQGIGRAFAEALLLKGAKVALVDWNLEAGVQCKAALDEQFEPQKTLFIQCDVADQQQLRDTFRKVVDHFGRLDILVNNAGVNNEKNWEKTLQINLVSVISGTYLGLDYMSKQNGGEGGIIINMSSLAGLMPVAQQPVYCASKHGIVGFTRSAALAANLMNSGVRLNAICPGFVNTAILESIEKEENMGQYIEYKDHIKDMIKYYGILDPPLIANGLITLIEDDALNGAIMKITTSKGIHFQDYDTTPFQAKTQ
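20 nM HPGD preincubated 15 min at room temperature with compound in 50 mM Tris-HCl pH 8, 0.01% Tween 20. Started with 1 mM NAD+ and 30 uM prostaglandin E2; NADH fluorescence (360/450 nm) read 5 times over 30-s intervals, last minus first.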
The depositor's hits bear a star; ? = inconclusive; . = no result shown; [ ] = another dose, or the depositor's remark. Most compounds without a hit are left out; they make up all but 11% or so of the library. Unless noted, calls follow the shape of the dose curve; as a rule, active = well fitted inhibition curve with a large enough effect (not every such curve was filed as active); inconclusive = small, poorly fitted or top-dose-only effect, or another doubt; inactive = no such curve, though single readings can be large or run the other way. Unless noted, % is scaled to controls: 0 for no effect and ±100 for the full control effect.

SMILES | PNC inhibitor | ALDH1A1 block | JMJD2E inh | HPGD inh
COc1cc(OC)c2c(OC)c(-c3ccc4c(c3)OCO4)c(=O)oc2c1 | . | ? | -12% | ?
COc1cccc(CNC(=O)CN(C)S(=O)(=O)c2cccc3cccnc23)c1 | . | . | 3% | .
CNC(=O)c1cc2ccccc2o1 | 19 | 13% | -5% | 0%
COc1cc(S(=O)(=O)N2CCN(c3ccccc3F)CC2)c(OC)cc1Cl | -14 | 25µM* | -1% | -2%
O=C(CCNc1ccc(F)cc1)c1cc2ccccc2o1 | . | 0.1µM* | -14% | .
O=C(Oc1ccccc1)N1CCC[C@@]2(CCN(c3ccncc3)C2)C1 | . | 3% | . | 3%
Cc1cc(C)nc(Sc2nc(C)nc3c2oc2ccccc23)n1 | 128 | ? | -8% | 32µM*
CN(C)c1ccc(NC(=O)COC(=O)Cn2nnc3ccccc32)cc1 | -17 | -4% | -1% | -2%
CCOC(=S)N/C(=N\S(=O)(=O)c1ccc(C)cc1)c1ccccc1 | 28 | 14µM* | -4% | 25µM*
S=c1[nH]nc(-c2ccncc2)n1/N=C/C=C/c1ccco1 | . | ? | -11% | .
CCCN1C(=O)C(Cc2nc3ccccc3c(=O)n2-c2ccccc2)c2ccccc21 (centres undefined) | 42 | 8.9µM* | 8% | -2%
CCN(CC)CC(=O)Nc1ccc([N+](=O)[O-])cc1 | . | -3% | -12% | .
CCOC(=O)CNC(=S)n1cnc(N)n1 | . | 32µM* | -8% | .
Cc1ccc(S(=O)(=O)N(C)CC(=O)N2CCCC2)cc1 | 1 | 3.5µM* | 7% | -13%
O=C1ON=C(c2ccc(Cl)cc2)/C1=C/c1ccc(O)cc1 | . | 13µM* | ? | .
COc1ccc(C(c2sc3nc(C)nn3c2O)N2CCc3ccccc3C2)cc1 (centres undefined) | 21 | ? | ? | 22µM*
CC(C)CC1CC(=O)OC1(C)C(=O)CSc1nc2ccccc2s1 (centres undefined) | 10 | 8.9µM* | 3% | -17%
O=C(O)C1Cc2[nH]cnc2C(c2ccccc2O)N1 (centres undefined) | 90 | -4% | 32µM* | -7%
CC(C)CNC(=O)c1ccc(NC(=O)c2cccs2)cc1 | -3 | -1% | 3% | 18µM*
COc1cc(NC(=O)Cn2c(=O)n(CC3CCCO3)c(=O)c3ccccc32)cc(OC)c1 (centres undefined) | . | ? | 3% | .
Cn1c(N)c(C#N)c2c(c1=S)CSC(C)(C)C2 | ? | ? | ? | -12%
Clc1ccc(-c2csc(-c3ccno3)n2)cc1 | . | . | -27% | .
Cc1ccc(S(=O)(=O)NC(=O)Nc2c(C)n(C)n(-c3ccccc3)c2=O)cc1 | 31 | 2% | 2% | -11%
CC(=O)Oc1ccc(N2C(=O)C3C4C=CC(C5CC45)C3C2=O)cc1[N+](=O)[O-] (centres undefined) | -12 | 6.3µM* | 4% | -29%
CCOC(=O)c1ccccc1NC(=S)N1CC(C)CC(C)C1 (centres undefined) | ? | 25µM* | ? | -5%
SMILES | PNC inhibitor | ALDH1A1 block | JMJD2E inh | HPGD inh
CCCSc1cc(NCCOC(=O)CCC)c([N+](=O)[O-])c2nonc12 | 16 | ? | -3% | -17%
O=C(O)c1cccc(N2CCCC2=O)c1 | 25 | ? | -4% | 20µM*
c1coc(-c2nn3c(Cn4nnc5ccccc54)nnc3s2)c1 | 4 | 10µM* | -2% | 10µM*
CCCc1cc2c(=O)c(-c3cscn3)c(C(=O)OCC)oc2cc1O | . | ? | -14% | .
CCC1CCCCN1S(=O)(=O)c1ccc(NC(=O)c2cccs2)cc1 (centres undefined) | -100* | 15% | -11% | -12%
C[C@H]1Cc2c(COc3ccccc3)nc3c(c2CO1)CN(C(=O)C1CC1)CC3 | . | 2%[13.5 µM] | 3%[11.4 µM] | 0%
CC1C/C(=C/c2ccncc2)C(=O)/C(=C/c2ccncc2)C1 (centres undefined) | . | -2% | -13% | .
OC[C@@H](O)[C@@H](O[C@H]1O[C@H](CO)[C@@H](O)[C@H](O)[C@H]1O)[C@H](O)[C@@H](O)CO | . | . | -13% | .
Cc1c(C(=O)N2CCCC2)sc(NC(=O)c2cccs2)c1C#N | -22 | 13% | 8% | -25%
Cc1cc2cc(CNC(=O)c3ccco3)ccc2n1C | . | . | -10% | .
COC(=O)[C@@H](c1ccccc1Cl)N1CCc2sccc2C1 | . | -1% | . | .
CC(/C=N/Nc1nc(C)cc(C)n1)=C\c1ccc(C(C)C)cc1 | -114* | 6% | 3% | -11%
CC1(C)C(=O)NCCN1C(=O)CCC(=O)O | 230 | 7% | -7% | -13%
Cc1ccn2cc(CCNC(=O)CC(C)(C)C)nc2c1 | -100* | ? | ? | ?
Cc1ccc(C(=O)N/N=C\c2cccn2C)cn1 | -26 | -4% | -2% | 14µM*
O=C(CN1C(=O)CCC1=O)Nc1ccc(Br)cc1 | 9 | 2.5µM* | 4% | -17%
COc1ccc(-c2nc3ccccc3c(=O)n2CCOc2ccccc2C)cc1 | -121* | ? | ? | -27%
CCOC(=O)c1ccc(NS(=O)(=O)c2ccc3[nH]c(=O)[nH]c3c2)cc1 | 20 | 16µM* | 6% | 28µM*
COc1ccc(S(=O)(=O)C(C#N)c2nc3ccccc3nc2N2CCC(C)CC2)cc1 (centres undefined) | -16 | 18µM* | ? | -16%
CCC(=O)Nc1nc2cc(OC)ccc2s1 | -17 | 8% | 5% | 0%
COc1ccc(S(=O)(=O)Nc2cc(C(C)C)c(O)cc2C)cc1 | -3 | 0.32µM* | -3% | -4%
O=C(c1ccccn1)N1N=C2/C(=C/c3ccc(F)cc3)CCCC2C1c1ccc(F)cc1 (centres undefined) | 28 | 5% | 0% | -3%
CC(=O)/C(=C\c1ccccc1F)C(=O)c1ccccc1 | . | 1%[13.5 µM] | . | -10%
O=C(O/N=C\c1ccc(N2CCCCC2)c([N+](=O)[O-])c1)c1cccc(Cl)c1 | 17 | ? | -8% | -17%
CC1CN(C(=O)c2ccc(COc3ccc(C(C)C)cc3)o2)CC(C)O1 (centres undefined) | . | 28µM* | -10% | .
SMILES | PNC inhibitor | ALDH1A1 block | JMJD2E inh | HPGD inh
CCOC(=O)Cc1csc(SCC(=O)Nc2sc3c(c2C(N)=O)CCC3)n1 | -4 | ? | ? | 18µM*
CCN1CCCC1CN(Cc1cc2cc(C)cc(C)c2[nH]c1=O)C(=O)Nc1ccccc1OC (centres undefined) | 47 | ? | -24% | -17%
Cn1c(SCC(=O)c2ccc(-c3ccccc3)cc2)nnc1-c1ccco1 | ? | 10µM* | -1% | -22%
O=C(NC(=S)Nc1ccc(S(=O)(=O)Nc2nccs2)cc1)c1ccc(F)c(F)c1 | 23 | 25µM* | 6% | -7%
COc1ccc(NC(=O)Cn2c(=O)n(CC3CCCO3)c(=O)c3ccccc32)c(OC)c1 (centres undefined) | . | 0.028µM* | 1% | .
CCn1c(CNC(=O)c2ccc(OC)cc2)nnc1SCC(=O)c1ccccc1 | 10 | 13µM* | ? | -16%

Assay outcomes: PubChem BioAssay, National Center for Advancing Translational Sciences (NCATS)
